Measurements as given in PubChem BioAssay (NCI).
Where “and” joins values, the source holds several entries; their conditions need not be identical. Identical values can stand only once. Compounds without any hit were thinned out: in the full panel of roughly 83,000, 20% have a hit.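 Values shown are percent growth following 48 h exposure of cells in 96-well plates to a single concentration of compound; below 10 was considered active.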 Calls of active or inactive are those of the source.

test system: MDA-MB-468 breast; assay: NCI-60 one-dose screen, 48 h (100 = growth as untreated, 0 = no growth, -100 = all killed); settings: 10 µM unless noted

Q: How did the growth turn out when CC(C)(C)C(=O)OCOP(=O)(NCc1ccccc1)C1CCCN(O)C1=O (centres undefined) was run?
A: The growth was -0.478% (active).

Q: Cn1c(O)c(N=O)c(=O)n(C)c1=O was tested. Which growth did it give?
A: Its growth is 112% (inactive) and 106% (inactive).

Q: How did the growth turn out when NC(=O)NC(=O)CI was run?
A: The growth was 83.7% (inactive).

Q: O=C(C(=O)N1CCCC1)c1cn(CCCCCn2cc(C(=O)C(=O)N3CCCC3)c3ccccc32)c2ccccc12 was tested. Which growth did it give?
A: Its growth is 91% (inactive).

Q: Which growth does the source give for COc1ccc(C(=O)c2ccc([As]=O)cc2)cc1 (centres undefined) here?
A: Its growth is -74.8% (active).

Q: Which growth does the source give for Nc1ccc2c(c1)Cc1cc(Br)ccc1-2 here?
A: Its growth is 85.2% (inactive).

Q: With CCC(Br)(CC)C(=O)NC(N)=O as the compound, how does the growth read?
A: The growth was 97.7% (inactive).

Q: For O=C1CCC(=O)N1SC(Cl)(Cl)Cl, which growth is on record?
A: The growth was 116% (inactive).

Q: For COC(=O)[C@@H](C)C[C@H](Cc1ccccc1)NC(=O)c1csc([C@@H](C[C@H](C(C)C)N(C)C(=O)[C@H](C)NC(=O)[C@H]2CCCCN2C)OC(C)=O)n1, which growth is on record?
A: The growth was 10.1% (inactive).

Q: How did the growth turn out when C[C@]12CCc3nc(-c4ccc(O)c(O)c4)sc3C1=CC[C@@H]1[C@@H]2CC[C@]2(C)C(=O)CC[C@@H]12 was run?
A: Its growth is 80.1% (inactive).

Q: With Fc1ccc(C2=NN(c3ccccc3)C(c3sc(N(CCCl)CCCl)nc3Cl)C2)cc1 (centres undefined) as the compound, how does the growth read?
A: The growth was 81.4% (inactive).

Q: How did the growth turn out when CC(=O)OC[C@]1(C)C=C2C(=O)[C@](C)(O)C3(CC3)C(C)=C2[C@H]1OC(=O)N(C)CCN(C)C(=O)OC(C)(C)C was run?
A: The growth was -62.5% (active).

Q: For c1ccc(CCN2CCCCC2Cc2ccccc2)cc1 (centres undefined), which growth is on record?
A: The growth was 103% (inactive).

Q: Which growth does the source give for CCCC(=O)O[C@@H]1C[C@H]2C[C@@H](O[C@@H]3O[C@@H](C)[C@@H](O)[C@@H](O)[C@H]3OC)C[C@@H](C[C@@H](C)/C=C/C=C\C[C@@H]3O[C@@H](C[C@@H]3C)[C@@H](O)C[C@H]3C[C@@]1(O)C(=O)O3)O2 here?
A: The growth was -6.3% (active).

Q: For ClCCN(CCCl)c1ccc(/C=N\N=C\c2ccc(N(CCCl)CCCl)cc2)cc1, which growth is on record?
A: The growth was 50% (inactive).

Q: How did the growth turn out when COC(=O)[C@@H](C)C[C@H](Cc1ccccc1)NC(=O)c1nc([C@@H](C[C@H](C(C)C)N(C)C(=O)[C@@H](NC(=O)[C@H]2CCCCN2C)C(C)C)OC(C)=O)sc1C(C)C was run?
A: Its growth is 20.7% (inactive).

Q: Which growth does the source give for CC(=O)O[C@@H]1C2=C(C)C3(CC3)[C@@](C)(O)C(=O)C2=C[C@@]1(C)CO here?
A: Its growth is -54% (active).

Q: How did the growth turn out when N#Cc1ccc(Cl)cc1 was run?
A: The growth was 123% (inactive).

Q: Which growth does the source give for Oc1c(I)cc(I)cc1I here?
A: Its growth is 102% (inactive).

Q: Which growth does the source give for COC(=O)[C@H](Cc1c[nH]c2ccccc12)NC(=O)[C@@H](OC)[C@@H]1Cc2cc3cc(OC4CC(OC5CC(O)C(O)C(C)O5)C(O)C(C)O4)c(C)c(O)c3c(O)c2C(=O)[C@H]1OC1CC(OC2CC(OC3CC(C)(O)C(O)C(C)O3)C(O)C(C)O2)C(O)C(C)O1 (some centres undefined) here?
A: Its growth is -48.8% (active).

Q: How did the growth turn out when O=P(Oc1ccc(Cl)cc1)(N1CC1)N1CC1 was run?
A: Its growth is 54.1% (inactive).

Q: COc1cc2c(cc1OC)C13CCN4CC5=CCOC6CC(=O)N2C1C6C5CC43 (centres undefined) was tested. Which growth did it give?
A: Its growth is 116% (inactive) and 108% (inactive).

Q: With CC1(C)N=C(N)N=C(N)N1c1ccc(CCCCc2ccc(S(=O)(=O)F)cc2)cc1 as the compound, how does the growth read?
A: Its growth is -3.5% (active).

Q: How did the growth turn out when O=[N+]([O-])c1ccc(N2CCOCC2)c2c1no[n+]2[O-] was run?
A: The growth was 2.62% (active).

Q: COc1c(O)c2c3c(c1OC)-c1ccccc1CC3N(C)CC2 (centres undefined) was tested. Which growth did it give?
A: The growth was 120% (inactive).

Q: O=[As]c1ccc(C(=O)c2ccc(Oc3ccccc3)cc2)cc1 (centres undefined) was tested. Which growth did it give?
A: The growth was -85.6% (active).

Q: For C=CC12CCN(CC1)C(C(O)c1ccnc3ccc(OC)cc13)C2 (centres undefined), which growth is on record?
A: The growth was 11.6% (inactive).

Q: Which growth does the source give for CC1=C(CNO)C2=C(C)C3(CC3)[C@@](C)(O)C(=O)C2=C1 here?
A: Its growth is -62.9% (active).

Q: How did the growth turn out when COc1ccc(C(c2ccc(OC)cc2)C(Cl)(Cl)Cl)cc1 was run?
A: Its growth is 18% (inactive).

Q: COC(=O)[C@H](C[C@H](Cc1ccccc1)NC(=O)c1csc([C@@H](C[C@H](C(C)C)N(C)C(=O)[C@@H](NC(=O)[C@H]2CCCCN2C)C(C)C)OC(C)=O)n1)NC(=O)OCc1ccccc1 was tested. Which growth did it give?
A: The growth was 0.51% [8.5 µM] (active).

Q: How did the growth turn out when COC(=O)[C@H](Cc1ccccc1)NC(=O)c1csc([C@@H](C[C@H](C(C)C)N(C)C(=O)[C@@H](NC(=O)[C@H]2CCCN2C)C2CC2)OC(C)=O)n1 was run?
A: Its growth is -5.59% (active).

Q: Which growth does the source give for Cc1ccc(C(Cc2ccccc2)NCCO)cc1 (centres undefined) here?
A: The growth was 96.7% (inactive).

Q: How did the growth turn out when CCOC(=O)[C@@H](C)C[C@H](Cc1ccccc1)NC(=O)c1csc([C@@H](C[C@H](C(C)C)N(C)C(=O)CNC(=O)[C@H]2CCCCN2C)OC(C)=O)n1 was run?
A: The growth was 28% (inactive).

Q: For COc1cc(/C=N/C2=C(C#N)C(c3ccco3)c3c(c4cc(C)ccc4oc3=O)O2)cc(OC)c1OC (centres undefined), which growth is on record?
A: Its growth is 109% (inactive).

Q: For CCCC(C)SP(=S)(SC(C)CCC)SC(C)CCC (centres undefined), which growth is on record?
A: Its growth is -25.4% (active).

Q: How did the growth turn out when CNC(=O)O/N=C(/C)c1ccc(Cl)cc1 was run?
A: Its growth is 105% (inactive).

Q: For O=C([O][Hg][CH2]C1COCC([CH2][Hg][O]C(=O)c2ccccc2)O1)c1ccccc1 (centres undefined), which growth is on record?
A: Its growth is 22.7% (inactive).

Q: Cc1ccc(C(=O)NCCCOc2ccc(N3C(N)=NC(N)=NC3(C)C)cc2Cl)cc1S(=O)(=O)F was tested. Which growth did it give?
A: Its growth is 123% (inactive).

Q: With COc1ccc(/C=C(\C)[N+](=O)[O-])cc1OC as the compound, how does the growth read?
A: The growth was -77.3% (active).
